Assay [1] is described as follows: inhibitors of TNFa-induced NFkB p65 translocation, primary screen, imaging, HUVEC, MLSMR starter and 10KST1 sets (AID 438;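 active = inhibition above 20% together with a positive visual image hit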;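 also: compound added about 3h40 before a 20 min TNFalpha stimulation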;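 as to inhibition: signal is the nuclear over cytoplasmic p65 intensity ratio per well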). Particulars: HUVEC TNFa-induced p65 nuclear translocation; cell count: measured here: nuclei count (cytotoxicity indicator), at 2.08 µM; inhibition: at 2 µM, stronger effect = higher value, 0% TNFa-plus-vehicle, 100% no-TNFa wells.
A short description of assay [2]: reduction of polyQ htt aggregates in cells – imaging, exon1htt(103Q)mCFP cells, high-content imaging, primary screen (AID 483;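 active = visual image review flags a hit and inhibition of aggregation exceeds 20%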;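 also: compound exposure lasted 3 days before fixation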;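 as to nuclei count: percent of the per-plate median nuclei count of sample wells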). Particulars: exon1htt(103Q)mCFP cell line, aggregate imaging, at 2 µM; inhibition of aggregation: stronger effect = higher value; nuclei count: measured here: cell count, toxicity.
Assay [3] can be described thus: endothelial E-selectin expression blockers – imaging, HUVEC, immunofluorescence, MLSMR starter and 10KST1 sets, primary screen (AID 487;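 active = visually confirmed hit in the image check and inhibition above 20%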;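 as to inhibition: signal is fraction of cell area covered by stained E-selectin grains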;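 as to nuclei count: 100% = median nuclei count of all wells on the same plate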). Particulars: HUVEC TNFalpha-induced E-selectin immunofluorescence imaging, at 2 µM; inhibition: stronger effect = higher value; nuclei count: measured here: cell number, toxicity.
Assay [4] concerns the target Voltage-gated potassium channel subunit beta-2 (Rattus norvegicus) (UniProt P62483). Description: inhibitors of rat Kvbeta2 reductase activity – biochemical, NADPH fluorescence, primary screen (AID 622;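 active = fluorescence slope higher than the sample average by over 3 SD, cut at about -0.22 in these data, passing the limit was not always enough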;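 also: slope of raw intensity against log time taken from 70 to 1610 s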). Particulars: recombinant KvBeta, 4-cyanobenzaldehyde reduction, at 10 µM, stronger effect = higher value.
For assay [5] the target is unchanged. Description: enhancers of rat Kvbeta2 NADPH turnover – biochemical, NADPH fluorescence, primary screen (AID 623;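 active = NADPH fluorescence slope more negative than the mean of all samples by about 3 SD, 99.7% confidence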;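 also: fluorescence intensity change per second fitted from 20 to 320 s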). Particulars: Recombinant KvBeta, NADPH fluorescence decrease slope, 10 min; at 10 µM; stronger effect = lower value.
The target of assay [6] is Alpha-2C adrenergic receptor (Homo sapiens) (UniProt P18825). Description: compounds altering alpha2C-coupled GIRK flux – cell-based, HEK293 alpha2C/GIRK1/2, thallium flux, primary screen (AID 624;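 active = fluorescence slope after compound addition differing from the mean of all screened samples at 99.7% confidence, in either direction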;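 also: slope of fluorescence ratio to pre-addition baseline per second over 15 to 24 s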). Particulars: thallium flux BTC fluorescence, at 10 µM, actives lie on both sides.
Chain of Alpha-2C adrenergic receptor (Homo sapiens) (P18825 whole entry, looked up): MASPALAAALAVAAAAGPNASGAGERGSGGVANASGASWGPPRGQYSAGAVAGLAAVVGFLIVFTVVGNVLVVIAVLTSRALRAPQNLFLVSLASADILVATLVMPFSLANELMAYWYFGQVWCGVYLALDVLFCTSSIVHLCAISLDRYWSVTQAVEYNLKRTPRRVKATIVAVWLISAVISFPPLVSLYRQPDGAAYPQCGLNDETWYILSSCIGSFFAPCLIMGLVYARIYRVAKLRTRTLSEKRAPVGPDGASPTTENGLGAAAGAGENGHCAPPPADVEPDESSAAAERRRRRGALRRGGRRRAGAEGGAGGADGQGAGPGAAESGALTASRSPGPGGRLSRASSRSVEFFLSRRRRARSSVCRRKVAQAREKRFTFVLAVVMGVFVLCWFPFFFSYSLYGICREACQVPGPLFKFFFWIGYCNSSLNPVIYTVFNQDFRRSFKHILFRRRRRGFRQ
Assay [7] can be described thus: blockers of RIG-like receptor reporter activation – cell-based, Sendai virus stimulus, luciferase, 10K MLSCN set, TLR/RLR signaling modifier project, primary screen (AID 602276).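 Also: firefly luciferase from ISG56 promoter only with Renilla not read in this screen; 0% = Sendai virus plus DMSO and 100% = medium plus DMSO without virus.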 Particulars: HEK293 RL24 IRF3 luciferase reporter, at 10 µM, stronger effect = higher value. Background: In a reporter assay the amount or activity of a reporter protein is the signal.
A short description of assay [8]: TLR3 IRF3 reporter activation blockers – cell-based, poly I:C stimulus, luciferase, 10K MLSCN set, primary screen (AID 602277;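 active = inhibition of the reporter signal at or above 50%; inactive = inhibition below 50%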). Particulars: HEK293-TLR3 RL24 IRF3 luciferase reporter, at 10 µM, stronger effect = higher value.

The source made the active and inactive calls.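 The calls were made as follows, unless noted: active = inhibition at or above 50% at 10 µM; inactive = inhibition below 50%.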

Chain of Voltage-gated potassium channel subunit beta-2 (Rattus norvegicus) (P62483 whole entry, looked up): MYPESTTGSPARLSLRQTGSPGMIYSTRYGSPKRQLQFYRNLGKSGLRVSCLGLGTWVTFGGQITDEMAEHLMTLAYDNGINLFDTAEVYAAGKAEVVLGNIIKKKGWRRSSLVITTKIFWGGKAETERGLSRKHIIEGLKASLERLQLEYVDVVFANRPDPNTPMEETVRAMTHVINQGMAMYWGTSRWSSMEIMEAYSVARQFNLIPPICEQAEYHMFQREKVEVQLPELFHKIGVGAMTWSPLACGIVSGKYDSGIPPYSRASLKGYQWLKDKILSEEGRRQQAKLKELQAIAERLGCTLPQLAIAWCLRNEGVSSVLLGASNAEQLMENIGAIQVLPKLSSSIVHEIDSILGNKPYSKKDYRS

Regarding `COC(=O)c1ccc(C(=O)OC)c(NC(=O)Nc2ccc3c(c2)OCO3)c1`, the cell count in assay [1] worked out at 279. Further, the inhibition in assay [1] was -7.1% (inactive); in assay [3], -15.8% (inactive); in assay [7], -24.9% (inactive); in assay [8], -44.2% (inactive). The inhibition of aggregation in assay [2] is 2.1% (inactive). Also, the results for the nuclei count in assay [2] and in assay [3] were 94.2% and 95.1%, respectively. Moreover, the fluorescence slope in assay [4] is -0.417 (inactive). In assay [5], the NADPH fluorescence slope was 7.6e-06 (inactive). Besides, in assay [6], the slope was 0.00311 (inactive).

In the case of `CCOc1ccccc1N1C(=O)c2ccc(C(=O)Nc3cccnc3)cc2C1=O`, the cell count in assay [1] was found to be 594. Moreover, the inhibition in assay [1] is 0.8% (inactive); in assay [3], -38.7% (inactive); in assay [7] it was 11.8% (inactive); in assay [8], 21% (inactive). In assay [2], the inhibition of aggregation is 1.8% (inactive). Moreover, the nuclei count in assay [2] came to 105%; in assay [3], 109%. Besides, the fluorescence slope in assay [4] was -0.482 (inactive). In addition, the NADPH fluorescence slope in assay [5] is 1.2e-05 (inactive). Moreover, in assay [6], the slope was 0.00693 (inactive).

Turning to `COC(=O)C1=C(N)Oc2cc(C)n(Cc3ccncc3)c(=O)c2C1c1cccnc1` (stereo not drawn), the cell count in assay [1] amounted to 594. Moreover, the inhibition in assay [1] was -13.5% (inactive); in assay [3] it was 10.9% (inactive); in assay [7], 12.8% (inactive); in assay [8], 14.1% (inactive). Further, the inhibition of aggregation in assay [2] is 0% (inactive). The figures for the nuclei count in assay [2] and in assay [3] were 87.4% and 104%, respectively. In assay [4], the fluorescence slope was -0.479 (inactive). The NADPH fluorescence slope in assay [5] was -7e-05 (inactive). The slope in assay [6] was 0.00483 (inactive).

Consider `CCCn1c(SCC(=O)NCc2ccco2)nc2c1c(=O)n(C)c(=O)n2C`, for which the cell count in assay [1] worked out at 433. The inhibition in assay [1] is -9.2% (inactive); in assay [3], -144% (inactive); in assay [7] it was 16.6% (inactive); in assay [8], 10.9% (inactive). In addition, in assay [2], the inhibition of aggregation is 16.5% (inactive). Also, the results for the nuclei count in assay [2] and in assay [3] were 104% and 160%, respectively. Besides, the fluorescence slope in assay [4] is -0.379 (inactive). Also, the NADPH fluorescence slope in assay [5] is -4.1e-05 (inactive). For the same compound, in assay [6], the slope is 0.0049 (inactive).

On to `Cc1[nH]nc(N=CC2=C(O)CC(C)(C)CC2=O)c1-c1ccc(Cl)cc1`, for which, in assay [1], the cell count amounted to 344. Besides, the inhibition in assay [1] is 10.1% (inactive); in assay [3], -27.4% (inactive); in assay [7], 11.6% (inactive); in assay [8] it was -25.9% (inactive). Further, in assay [2], the inhibition of aggregation was -7.7% (inactive). Moreover, the nuclei count in assay [2] is 102%; in assay [3] it was 128%. The fluorescence slope in assay [4] is -0.402 (inactive). Also, in assay [5], the NADPH fluorescence slope was 1.2e-05 (inactive). Moreover, the slope in assay [6] was 0.00588 (inactive).

With `CCN1CCN(CCNC(=O)c2cn(C(C)c3ccccc3F)nn2)CC1` (stereo not drawn), the cell count in assay [1] stood at 560. Also, the inhibition in assay [1] is -29.6% (inactive); in assay [3], -32.9% (inactive); in assay [7], 12% (inactive); in assay [8] it was 9.63% (inactive). The inhibition of aggregation in assay [2] was -18.1% (inactive). Also, the nuclei count in assay [2] is 112%; in assay [3] it was 110%. Moreover, the fluorescence slope in assay [4] was -0.61 (inactive). Also, the NADPH fluorescence slope in assay [5] is -1.9e-05 (inactive). In addition, the slope in assay [6] is 0.00807 (inactive).

As for `Cc1ccc(-c2nnc(SC(C)C#N)n2N)cc1` (stereo not drawn), the cell count in assay [1] came out at 516. Also, the inhibition was -3.8% (inactive) in assay [1], -93.5% (inactive) in assay [3], 10.4% (inactive) in assay [7] and 19% (inactive) in assay [8]. The inhibition of aggregation in assay [2] is -0.7% (inactive). The nuclei count stood at 95.1% in assay [2] and 137% in assay [3]. The fluorescence slope in assay [4] is -0.587 (inactive). Besides, the NADPH fluorescence slope in assay [5] is -3.8e-05 (inactive). The slope in assay [6] was 0.00692 (inactive).

Consider `Cc1ccc(S(=O)(=O)N2CCN(C(=O)CSc3nnnn3C)C2)cc1`, for which the cell count in assay [1] was 348. Also, the inhibition in assay [1] is -14.6% (inactive); in assay [3], -89.7% (inactive); in assay [7], 6.82% (inactive); in assay [8], 20.3% (inactive). The inhibition of aggregation in assay [2] is 1.4% (inactive). In addition, the figures for the nuclei count in assay [2] and in assay [3] were 92.8% and 113%, respectively. Besides, the fluorescence slope in assay [4] was -0.35 (inactive). In addition, the NADPH fluorescence slope in assay [5] was 5.7e-06 (inactive). For the same compound, the slope in assay [6] is 0.00463 (inactive).

As to `O=C(Cn1nnc(-c2ccc(S(=O)(=O)N3CCCC3)cc2)n1)NCC1CCCO1` (stereo not drawn), the cell count in assay [1] was determined as 374. Besides, the inhibition in assay [1] was -6.9% (inactive); in assay [3], -7.7% (inactive); in assay [7] it was -11.8% (inactive); in assay [8], 15.1% (inactive). For the same compound, the inhibition of aggregation in assay [2] was 7.6% (inactive). Also, the nuclei count in assay [2] worked out at 95%; in assay [3] it was 112%. In assay [4], the fluorescence slope was -0.481 (inactive). For the same compound, the NADPH fluorescence slope in assay [5] was 3.3e-05 (inactive). In addition, the slope in assay [6] is 0.00625 (inactive).

As for `Cc1ccc(C)c(N2CCN(CCCNC(=O)Cn3cc4c(n3)CCCCC4)CC2)c1`, the cell count in assay [1] is 771. Further, the inhibition in assay [1] is -4.3% (inactive); in assay [3], -60.6% (inactive); in assay [7] it was 7.36% (inactive); in assay [8], 19% (inactive). Further, the inhibition of aggregation in assay [2] was -55.1% (inactive). Further, the nuclei count in assay [2] is 114%; in assay [3], 110%. Also, the fluorescence slope in assay [4] was -0.619 (inactive). In addition, in assay [5], the NADPH fluorescence slope was -3.7e-05 (inactive). In assay [6], the slope was 0.00461 (inactive).

Take `O=C(Oc1ccc2c(c1)CCC2)N1CCOCC1`: in assay [1], the cell count is 360. For the same compound, the inhibition in assay [1] was 5.5% (inactive); in assay [3], 21.8% (inactive); in assay [7] it was -63.8% (inactive); in assay [8], -185% (inactive). Moreover, in assay [2], the inhibition of aggregation is 6.4% (inactive). The nuclei count amounted to 88.2% in assay [2] and 81.4% in assay [3]. Moreover, the fluorescence slope in assay [4] is -0.393 (inactive). Besides, in assay [5], the NADPH fluorescence slope is 8.5e-06 (inactive). Besides, the slope in assay [6] is 0.00612 (inactive).

Consider `Cc1cc(N2CCN(C)CC2)nc(N2CCOCC2)n1`, for which the cell count in assay [1] stood at 692. Besides, the inhibition in assay [1] is -9.4% (inactive); in assay [3] it was -24.5% (inactive); in assay [7], -2.65% (inactive); in assay [8], 25.9% (inactive). Also, the inhibition of aggregation in assay [2] is -6.8% (inactive). Also, the nuclei count was determined as 125% in assay [2] and 109% in assay [3]. Also, in assay [4], the fluorescence slope was -0.425 (inactive). In assay [5], the NADPH fluorescence slope is -4.1e-05 (inactive). The slope in assay [6] was 0.00311 (inactive).

Take `COc1ccc(N(C(=O)c2ccco2)S(=O)(=O)c2cc(OC)ccc2OC)cc1`: the cell count in assay [1] was 568. For the same compound, the inhibition in assay [1] is 4.3% (inactive); in assay [3] it was 25.3% (inactive); in assay [7] it was 8.61% (inactive); in assay [8] it was 20.5% (inactive). In addition, the inhibition of aggregation in assay [2] was 7.3% (inactive). The values for the nuclei count in assay [2] and in assay [3] were 97.7% and 93.2%, respectively. The fluorescence slope in assay [4] was -0.343 (inactive). In addition, the NADPH fluorescence slope in assay [5] is 9.2e-06 (inactive). Also, the slope in assay [6] is 0.00421 (inactive).

In general, inhibition refers to the relative decrease from the control value, in per cent.

The record behind these values is PubChem BioAssay.
